Source: the supplement of paper PMC6555819

Experiments:
Assay in all cases: PBM binding z-score (relative to random genomic background probes); higher = stronger binding; sequences stand for … in GC…GCGATTGACAGCGTAGAATGAAGG
[1] = test system: PPARg:RXRa DBDmut IVT, anti-RXR (DBD mutation: RXRa K156A/R161A, NR concentration 270 nM, RXRa partner concentration 90 nM)
Outline: (§1)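 Binding z-scores were set against random background probes. The data came from custom Agilent 4×180K protein-binding microarrays carrying double-stranded probes with 34-nt variable regions, incubated 1 h with ligand-free nuclear receptor dimers. Partner-specific antibodies detected binding, and scanned fluorescence was regression-normalized.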

[2] = test system: PPARg:RXRa IVT, anti-PPARg (NR concentration 270 nM, RXRa partner concentration 90 nM)
Outline: as §1

[3] = test system: PPARg DBDmut:RXRa IVT, anti-PPARg (DBD mutation: PPARg1 K132A/R137A, NR concentration 270 nM, RXRa partner concentration 90 nM)
Outline: as §1

[4] = test system: PPARg DBDmut IVT, anti-PPARg (DBD mutation: PPARg1 K132A/R137A, NR concentration 270 nM)
Outline: as §1

[5] = test system: PPARg homodimer (NR concentration 180 nM)
Outline: as §1

[6] = test system: PXR:RXRa (NR concentration 270 nM, RXRa partner concentration 90 nM)
Outline: as §1

[7] = test system: PXR homodimer (NR concentration 270 nM)
Outline: as §1

[8] = test system: RARa:RXR (NR concentration 270 nM, RXRa partner concentration 90 nM)
Outline: as §1

[9] = test system: RARa homodimer (NR concentration 270 nM)
Outline: as §1

[10] = test system: RARb:RXRa (NR concentration 270 nM, RXRa partner concentration 90 nM)
Outline: as §1

Sequence	PBM binding z-score [1]	PBM binding z-score [2]	PBM binding z-score [3]	PBM binding z-score [4]	PBM binding z-score [5]	PBM binding z-score [6]	PBM binding z-score [7]	PBM binding z-score [8]	PBM binding z-score [9]	PBM binding z-score [10]
TCATATAGGTAAATGCTAGGTGCAAGTCCGATCT	3.77	1.96	1.24	0.918	0.912	0.511	0.449	0.897	0.586	0.263
TCTATTAGTTGATTAGGGCCACCGAAACAGCGGA	1.82	0.608	0.893	0.609	0.28	0.517	0.469	0.615	1.05	0.596
CCTTACGGGTGACGAGGTTATAGCACGACGAGCG	1.91	2.65	0.21	-0.275	1.21	0.931	-0.0569	1.52	0.128	1.1
CGAACTAGATCATCCAGGACAGTGAATACATTGA	2.02	1.22	0.762	0.684	0.315	-0.222	0.306	0.105	1.19	-0.2
GCAGACAGGTCAAACGCAGGTAACTCAGGGTGGC	2.15	1.91	0.427	-0.842	2	3.06	-0.42	4.18	-0.318	4.17
AGAATGAGGTTATACGCAGATCAGGGAAGAAAGT	2.73	2.31	1.31	0.997	0.831	1.14	0.481	1.59	0.675	1.52
TCTAGCAGGCCAGAGTGTCACTCAAGAGGTACGG	0.735	0.187	-0.515	-1.96	-0.804	-0.229	-0.833	0.142	-1.77	0.361
CCTACTGGGCCATTCTGAGGTCATTGATCATATG	4.08	4.24	0.979	-0.299	1.5	4.42	3.46	3.85	-0.372	2.57
ATACCAAGGTGATAGTGAGGTCGTTGATACTAAC	0.454	1.64	0.276	0.701	1.01	3.17	1.94	2.23	0.553	1.51
ATATATAGGTTACATCCGGGTCATTCAGGCTATG	7.41	7.26	3.67	2.9	2.67	4.12	2.95	4.05	1.77	2.51
TAGCCTAGGTCAGATTGGGCCAGTATACGCTATA	0.821	1.47	-0.745	-0.0991	0.692	0.48	-0.72	0.891	-0.737	3.16
TAGCCTAGGTCATTGGGCCAGTTTAGTACGCATC	2.53	3.45	-0.6	0.202	0.893	1.71	-0.11	2.11	-0.422	3.52
TAATATAGGTAAATGCTAGGTGAAAGTCCGATCT	5.57	5.11	2.14	2.14	1.2	0.298	0.623	0.771	1.52	0.389
TCGAGTAGGTTACCAATGGGGCCTTCAGCTTTCT	3.36	2.22	-0.652	-1.23	-0.653	-0.289	-1.01	0.0831	-1.27	0.653
ATCTCTAGGTAGCCAAGTTCAGTGAATGCCGAAC	0.328	0.377	-0.173	0.614	0.13	1.2	0.957	0.266	0.228	0.669
ATACCAAGGTGATCGTGCGGTCGTTGATACTAAC	0.367	0.959	-0.0975	-0.386	-0.0029	0.16	0.0689	-0.0765	0.173	0.748
TCATATAGGTAAATGCTAGGTGAAAGTTCGATCT	3.99	3.4	1.55	1.1	1.29	1.17	0.91	1.61	1.71	0.871
CGAACTAGGTCAGAACACGACAGTGAAGGATGAT	7.06	7.2	1.44	1.71	1.06	0.221	0.0475	0.721	0.743	2.84
ATATGTAGGTTACATCCGGGTCATACAGGCTATG	7.27	7.54	4.07	3.35	3.84	3.46	1.19	4.26	0.627	2.41
AGAACGAGGCCAATGAGTTGATAGCACGGGTGGC	1.54	0.862	0.703	0.331	-0.093	0.214	0.741	-0.114	0.0259	0.946
CCTTACGGGTCATGGTTATAGCACGGGTGGTACG	1.34	3.31	0.473	-0.548	1.58	2.96	0.0669	3.6	0.484	3.64
TAGCCTAGGTCATGGGCCATTATACCACGCGAAC	1.69	3.57	0.221	-0.316	1.41	1.81	-0.0788	2.65	-0.113	3.98
AGAATGAGGTTAGTAAGATCAGGGAATTGCGGTC	2.97	2.49	0.854	-0.148	0.454	0.1	0.333	0.331	0.721	1.22
TCAGACAGGCGAAGGTAACTCAGGTACGCAGTCG	1.62	-0.431	-0.529	-0.776	-0.126	0.167	-0.281	0.0245	-0.553	0.0079
